The results in this text go back to PubChem BioAssay (NCI).

Compounds without any hit were thinned out: in the full panel of roughly 83,000, 20% have a hit.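 96-well plates, one dose, 48 hours. Percent growth reported; active if below 10.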 A number with no mark means an inactive call. Activity calls are given as the source filed them.

The subject of this test is COLO 205 colon. In words: NCI-60 one-dose screen, 48 h (100 = growth as untreated, 0 = no growth, -100 = all killed). Particulars: 10 µM unless noted. On the procedure: Cells are grown in 96 well plates and exposed to the test compound for 48 hours. Compounds are tested at a single concentration, which is 10^-5 M for most compounds. The reported endpoint is percent growth (GI% or GIPRCNT), where numbers from 0 - 100% represent growth inhibition, and numbers from -100% - 0 represent cell death. For example, a value of 40 represents 60% growth inhibition. A value of 0 means no net growth occurred over the course of the experiment. A value of -40 indicates 40% of cells at the beginning of the experiment died by the end of the experiment. A value of -100 means all cells are dead at the end of the experiment.
NCI-60 Human Tumor Cell Lines Screen was performed using the standard one-dose NCI protocol, which is described in more detail at https://dtp.cancer.gov/discovery_development/nci-60/default.htm.
Compounds with GIPRCNT values below 10 were considered active. Activity score was based on GIPRCNT using the following formula: […]
Score is 0 for GIPRCNT values of 100 or above, 50 for GIPRCNT values of 0, and 100 for GIPRCNT values of -100.
Take `N#CC1C(C#N)C2c3ccccc3C=CN2C1C(=O)c1ccc(Br)cc1` (stereo not given): the growth is 107%.

On to `Cn1cc(-c2nc(-c3c[nH]c4c(Cl)nccc34)cs2)c2cc(Br)ccc21`, for which the growth is 90.4%.

As for `Cc1cccc(-c2cn3ccnc3c(-c3ccc4ncn(Cc5ccccc5)c4c3)n2)c1`, the growth is 88.6%.

As to `COc1cc(C=O)ccc1OC1OC(COC(C)=O)C(OC(C)=O)C(OC(C)=O)C1OC(C)=O` (stereo not given), the growth is 98.7%.

On to `CCOC(=O)C1=C(CCl)NC(=O)NC1c1ccc2c(c1)OCO2` (stereo not given), for which the growth was 75.6%.

Consider `CN(C)c1ccc(Nc2c3ccccc3nc3cc(NC(=O)CCN4CCCC4)ccc23)cc1`, for which the growth was -27.3% (active).

With `C=C(C)[C@@H]1CC[C@]2(C(=O)N3CCN(C)CC3)CC[C@]3(C)[C@H](CC[C@@H]4[C@@]5(C)CC[C@H](OCCC#N)C(C)(C)[C@@H]5CC[C@]43C)[C@@H]12`, the growth was 50.3%.

`COc1ccc(/C=C/c2nc(Nc3ccc(S(=O)(=O)Nc4cc(C)on4)cc3)c3ccccc3n2)cc1`: the growth is 48.6%.

Consider `COc1ccc2c(c1)oc1c(C)c3c(c(C)c12)C(=O)N(CCN1CCOCC1)C3=O`, for which the growth was 109%.

Consider `C#CCNC(=O)c1cccc2c1cc(C)n2-c1nc2c(c(NCc3ccccc3)n1)CCCC2`, for which the growth was -46.4% (active).

As to `Cc1c2cc[nH]c(=O)c2c(C)c2c1[nH]c1cc(OCCN3CCN(C)CC3)ccc12`, the growth was -10.1% (active).

For the compound `CC(C)N1C(=O)S/C(=C2/SC(=O)N(C(C)C)C2=O)C1=O`, the growth is 112%.

As to `COc1cccc(-c2nc3occn3c2-c2ccnc(NCCNS(=O)(=O)c3ccc(C(F)(F)F)cc3)n2)c1`, the growth is 77.7%.

With `CCOC(=O)CCN(CC(C)C)C(=S)Nc1ccccc1`, the growth is 113%.

For the compound `COC(=O)/C=C1\S/C(=N\NC(=O)c2cc3ccc2/C=C\c2ccc(cc2)/C=C\3)N(c2ccccc2)C1=O`, the growth was 47.7%.

In the case of `COc1cc(/C=C/C(=O)c2nc3cc(F)ccc3nc2C)cc(OC)c1OC`, the growth is 82%.

As for `O=C(/C(=C\c1ccc([N+](=O)[O-])cc1)S(=O)Cc1ccc(F)cc1)c1ccc(F)cc1` (stereo not given), the growth was 8.65% (active).

Turning to `O=C(Cn1c[n+](CC(=O)c2ccc(-c3ccccc3)cc2)c2ccccc21)Nc1cccc2cccnc12`, the growth was -61.8% (active).

Take `N#CC(C(=O)/C(=N/NC(=O)c1ccccc1O)C(C#N)c1ccccc1)c1ccccc1` (stereo not given): the growth is 105%.

As for `COc1cc(NC(=O)CSc2nc3ccc(C)cc3c(=O)n2Cc2ccccc2)cc(OC)c1OC`, the growth is 88.6%.

With `Nc1nc(Nc2ccccc2SSc2ccccc2Nc2nc(N)nc(-c3cccs3)n2)nc(-c2ccsc2)n1`, the growth was 97.8%.

Take `CC(=O)N1N=C(c2ccc(-n3ccc(C(F)(F)F)n3)c(F)c2)CC1c1ccc[nH]1` (stereo not given): the growth was 122%.

For `O=Cc1cc2ccccc2nc1Oc1ccc(C(F)(F)F)cc1`, the growth was 83.6%.

On to `COc1ccc(CC(C)=C(c2ccc(OCCN3CCCCCC3)cc2)c2ccc(OCCN3CCCCCC3)cc2)cc1`, for which the growth was -67.5% (active).

Regarding `Cc1nnc2c(Cc3ccccc3)nc3ccccc3n12`, the growth was 113%.

For `O=S(=O)(NCCNc1nccc(-c2c(-c3cccc(O)c3)nc3occn23)n1)c1cccc(F)c1`, the growth was 30.1%.

As to `O=C(/C=C/c1ccc[nH]1)c1ccc(-n2ccc(C(F)(F)F)n2)c(F)c1`, the growth was 119%.

`O=C1Nc2cc(-c3ccc(NC(=O)c4ccccc4)cc3)ccc2/C1=C/c1ccc[nH]1`: the growth is 118%.

Regarding `CN1CCN(CCNc2nccc(-c3c(-c4cccc(O)c4)nc4sccn34)n2)S1(=O)=O`, the growth is 17.6%.

As to `Cc1nc2sccn2c1-c1cn2ccsc2n1`, the growth is 87.2%.

Turning to `COc1ccccc1/C(C)=N/NC(=O)CSc1nc2ccccc2c(=O)n1Cc1ccc(S(N)(=O)=O)cc1`, the growth was 119%.

In the case of `O=C(c1ccccc1)N1N=C(c2ccc(-n3ccc(C(F)(F)F)n3)c(F)c2)CC1c1ccc[nH]1` (stereo not given), the growth was 116%.

On to `CCOC(=O)c1cc(C#N)n2ccc3ccccc3c12`, for which the growth was 112%.

In the case of `Oc1ccc(C2c3ccccc3Oc3ccccc32)c2cccnc12`, the growth was 34.8%.

For the compound `COc1cc(/C=C2\COc3ccc(-c4ccccc4)cc3C2=O)cc(OC)c1`, the growth is 107%.

Consider `CC1(C)NCCC[C@]2(C)[C@H]3CC(=O)[C@H]4[C@@H]5C[C@](C)(CO)CC[C@]5(C)CC[C@@]4(C)[C@]3(C)CC[C@@H]12`, for which the growth was 94.2%.

For `COc1cc(C2C3=C(COC3=O)N(CCO)c3cc4c(cc32)OCO4)cc(OC)c1OC` (stereo not given), the growth was -84.3% (active).

Take `Cc1nc2sccn2c1-c1nc2sccn2c1/C=C1/C(=O)Nc2ccccc21`: the growth is 20.1%.

In the case of `NC(=O)CSSCC(N)=O`, the growth is 108%.

Regarding `COc1cc2nc(-c3ccc(Cl)cc3)cc(OCCCN3CCOCC3)c2cc1OC`, the growth was 25.7%.
